Results reported in PubChem BioAssay (Tox21).
Where “and” joins values, the source holds several entries; their conditions need not be identical. Equal values may be shown once. Inconclusive results are not listed. A call without a number means that no potency is given here. Some structures have more than one record in an assay (separate samples or runs), and their calls can disagree. Calls of active or inactive are those of the source. The call rests on the fitted dose curve; in most records, active means well fitted curve in the direction sought with a large enough effect in the repeat runs; inconclusive means weak or mixed curves; inactive means no such curve, though single readings can be large; an effect the other way counts as inactive or inconclusive.

Columns and labels:
[1] = biological target: Cytochrome P450 2D6 (Homo sapiens) (UniProt P10635); assay: Cytochrome P450 Family 2 Subfamily D Member 6 (CYP2D6) small molecule antagonists: luciferase reporter qHTS assay (AID 1671196); further: nearly all actives have a fitted effect of over 50% in size; on activity change, negative = inhibition: series mostly up to about 120 µM
Procedure, shortened: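 Cell-free P450-Glo system: CYP2D6 with proluciferin substrate was pre-incubated with compound for 10 min, then reacted with NADPH regeneration for 1 h at room temperature. Luciferin product was detected after 20 min, and data were reported as relative luminescence units.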

[2] = biological target: Cytochrome P450 2C19 (Homo sapiens) (UniProt P33261); assay: Cytochrome P450 Family 2 Subfamily C Member 19 (CYP2C19) small molecule antagonists: luciferase reporter qHTS assay (AID 1671197); further: nearly all actives have a fitted effect of over 65% in size; on activity change, negative = inhibition: series mostly up to about 120 µM
Procedure, shortened: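 Compounds were tested on CYP2C19 activity via proluciferin conversion to luciferin. The 37C, 1 h reaction followed NADPH addition; detection reagent stopped it.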

[3] = biological target: Cytochrome P450 2C9 (Homo sapiens) (UniProt P11712); assay: Cytochrome P450 Family 2 Subfamily C Member 9 (CYP2C9) small molecule antagonists: luciferase reporter qHTS assay (AID 1671198); further: nearly all actives have a fitted effect of over 50% in size; on activity change, negative = inhibition: series mostly up to about 120 µM
Procedure, shortened: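 CYP2C9 activity was measured with a P450-Glo proluciferin substrate. Enzyme–substrate mix was held with compound for 10 min at room temperature, then NADPH regeneration solution was added for 1 h at 37C. Luciferin product was read as luminescence.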

[4] = biological target: Cytochrome P450 1A2 (Homo sapiens) (UniProt P05177); assay: Cytochrome P450 Family 1 Subfamily A Member 2 (CYP1A2) small molecule antagonists: luciferase reporter qHTS assay (AID 1671199); further: nearly all actives have a fitted effect of over 50% in size; on activity change, negative = inhibition: series mostly up to about 120 µM
Procedure, shortened: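 P450-Glo CYP1A2 enzyme–proluciferin substrate mix with compound 10 min at room temperature, then NADPH regeneration 1 h at room temperature. Luciferin detection reagent added, luminescence read after 20 min; furafylline positive control.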

[5] = biological target: Voltage-gated inwardly rectifying potassium channel KCNH2 (Homo sapiens) (UniProt Q12809); assay: Human Ether-a-go-go-Related Gene (hERG) channel small molecule antagonists: fluorescence cell-based qHTS assay (AID 1671200); further: nearly all actives have a fitted effect of over 50% in size;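 on activity change, negative = inhibition: hERG-expressing U2OS cells given a thallium stimulus after FluxOR II dye loading; series mostly up to about 77 µM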
Procedure, shortened: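 In this thallium-flux screen, overnight-cultured U2OS cells bearing the channel are dye-loaded in darkness for an hour, rested 10 min at room temperature, and then monitored kinetically at 480/540 nm for two minutes post-stimulus.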
Potency means the concentration at half of the fitted maximal effect.

Chain of Cytochrome P450 2C9 (Homo sapiens) (P11712 whole entry, looked up): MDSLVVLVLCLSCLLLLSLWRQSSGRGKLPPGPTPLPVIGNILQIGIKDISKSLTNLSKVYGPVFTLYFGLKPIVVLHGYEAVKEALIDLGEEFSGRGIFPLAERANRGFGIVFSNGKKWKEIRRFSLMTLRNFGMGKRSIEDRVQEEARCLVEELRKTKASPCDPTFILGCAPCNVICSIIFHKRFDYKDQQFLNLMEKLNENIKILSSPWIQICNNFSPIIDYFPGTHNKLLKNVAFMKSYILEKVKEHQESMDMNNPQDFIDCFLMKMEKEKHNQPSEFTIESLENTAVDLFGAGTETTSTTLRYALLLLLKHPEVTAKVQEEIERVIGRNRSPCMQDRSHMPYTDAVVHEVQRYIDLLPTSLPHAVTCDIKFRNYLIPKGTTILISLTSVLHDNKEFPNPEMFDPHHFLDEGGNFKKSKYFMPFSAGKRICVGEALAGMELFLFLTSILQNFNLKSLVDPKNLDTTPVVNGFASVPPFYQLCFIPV
Chain of Cytochrome P450 2C19 (Homo sapiens) (P33261 whole entry, looked up): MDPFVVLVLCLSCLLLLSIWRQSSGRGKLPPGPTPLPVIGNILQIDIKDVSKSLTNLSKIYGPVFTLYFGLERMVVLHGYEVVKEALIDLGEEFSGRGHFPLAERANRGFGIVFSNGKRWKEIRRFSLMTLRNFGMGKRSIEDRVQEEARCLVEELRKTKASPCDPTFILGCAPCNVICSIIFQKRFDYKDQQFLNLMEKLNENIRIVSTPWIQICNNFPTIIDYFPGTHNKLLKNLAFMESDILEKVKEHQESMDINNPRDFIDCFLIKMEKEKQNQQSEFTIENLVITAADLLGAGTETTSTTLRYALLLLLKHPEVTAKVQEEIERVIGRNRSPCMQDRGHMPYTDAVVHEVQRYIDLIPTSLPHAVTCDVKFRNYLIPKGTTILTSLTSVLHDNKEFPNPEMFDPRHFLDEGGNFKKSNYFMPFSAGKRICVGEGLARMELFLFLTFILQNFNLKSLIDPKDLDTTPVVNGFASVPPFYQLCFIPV
Chain of Cytochrome P450 1A2 (Homo sapiens) (P05177 whole entry, looked up): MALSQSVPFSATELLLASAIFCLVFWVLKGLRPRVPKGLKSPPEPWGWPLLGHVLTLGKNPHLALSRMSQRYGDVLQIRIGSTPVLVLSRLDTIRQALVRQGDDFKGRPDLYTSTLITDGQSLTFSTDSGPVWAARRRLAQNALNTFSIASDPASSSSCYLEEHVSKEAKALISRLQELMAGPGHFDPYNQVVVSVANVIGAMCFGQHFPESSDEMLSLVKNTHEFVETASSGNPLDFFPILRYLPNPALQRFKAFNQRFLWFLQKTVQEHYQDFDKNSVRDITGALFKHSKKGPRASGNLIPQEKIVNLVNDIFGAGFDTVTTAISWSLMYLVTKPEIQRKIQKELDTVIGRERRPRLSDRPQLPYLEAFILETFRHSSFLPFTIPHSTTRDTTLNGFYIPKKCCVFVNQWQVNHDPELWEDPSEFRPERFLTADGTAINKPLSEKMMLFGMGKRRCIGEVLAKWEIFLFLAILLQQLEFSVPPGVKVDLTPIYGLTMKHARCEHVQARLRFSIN
Chain of Voltage-gated inwardly rectifying potassium channel KCNH2 (Homo sapiens) (Q12809 whole entry, looked up): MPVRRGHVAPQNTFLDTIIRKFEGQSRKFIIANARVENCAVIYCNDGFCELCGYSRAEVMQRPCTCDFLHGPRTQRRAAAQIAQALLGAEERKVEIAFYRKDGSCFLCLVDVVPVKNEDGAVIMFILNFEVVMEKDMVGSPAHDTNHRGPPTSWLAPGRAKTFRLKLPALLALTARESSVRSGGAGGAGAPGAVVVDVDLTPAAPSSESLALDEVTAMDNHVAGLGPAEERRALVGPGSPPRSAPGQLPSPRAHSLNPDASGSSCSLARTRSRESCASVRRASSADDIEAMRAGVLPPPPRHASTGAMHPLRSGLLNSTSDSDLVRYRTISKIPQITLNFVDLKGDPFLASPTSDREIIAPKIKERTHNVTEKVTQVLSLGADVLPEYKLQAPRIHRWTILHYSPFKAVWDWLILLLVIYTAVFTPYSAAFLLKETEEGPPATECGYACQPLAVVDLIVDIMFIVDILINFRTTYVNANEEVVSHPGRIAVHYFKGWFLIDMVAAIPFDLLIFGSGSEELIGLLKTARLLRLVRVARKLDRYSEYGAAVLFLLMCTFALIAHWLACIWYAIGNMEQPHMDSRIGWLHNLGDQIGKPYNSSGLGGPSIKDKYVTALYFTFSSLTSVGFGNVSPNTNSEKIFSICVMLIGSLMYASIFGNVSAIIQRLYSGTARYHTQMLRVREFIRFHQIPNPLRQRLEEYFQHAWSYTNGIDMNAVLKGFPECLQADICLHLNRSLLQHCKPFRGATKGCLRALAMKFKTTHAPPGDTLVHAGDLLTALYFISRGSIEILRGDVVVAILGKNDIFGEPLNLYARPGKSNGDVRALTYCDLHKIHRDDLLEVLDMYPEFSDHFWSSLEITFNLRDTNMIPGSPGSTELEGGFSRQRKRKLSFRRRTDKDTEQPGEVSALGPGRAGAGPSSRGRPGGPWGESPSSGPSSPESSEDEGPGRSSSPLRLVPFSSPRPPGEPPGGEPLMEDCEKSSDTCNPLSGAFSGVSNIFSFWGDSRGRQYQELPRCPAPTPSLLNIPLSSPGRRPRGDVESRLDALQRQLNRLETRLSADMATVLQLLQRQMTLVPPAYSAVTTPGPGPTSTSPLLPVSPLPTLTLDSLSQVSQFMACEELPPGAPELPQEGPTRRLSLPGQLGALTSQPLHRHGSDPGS
Chain of Cytochrome P450 2D6 (Homo sapiens) (P10635 whole entry, looked up): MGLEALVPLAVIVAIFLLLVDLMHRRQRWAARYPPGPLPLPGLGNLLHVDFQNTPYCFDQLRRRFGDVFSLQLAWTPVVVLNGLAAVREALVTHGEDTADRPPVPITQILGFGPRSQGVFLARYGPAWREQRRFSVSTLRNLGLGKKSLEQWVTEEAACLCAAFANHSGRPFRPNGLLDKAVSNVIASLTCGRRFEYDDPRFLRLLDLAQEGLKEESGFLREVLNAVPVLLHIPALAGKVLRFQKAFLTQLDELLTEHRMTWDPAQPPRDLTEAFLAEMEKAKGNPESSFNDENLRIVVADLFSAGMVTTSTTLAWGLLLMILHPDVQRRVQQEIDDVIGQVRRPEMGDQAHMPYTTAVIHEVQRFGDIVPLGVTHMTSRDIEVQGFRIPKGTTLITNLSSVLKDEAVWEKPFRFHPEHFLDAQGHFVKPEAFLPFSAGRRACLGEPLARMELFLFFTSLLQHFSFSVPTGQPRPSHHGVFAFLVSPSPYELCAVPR

Row | SMILES | Potency [1] | Potency [2] | Potency [3] | Potency [4] | Potency [5] | activity change, negative = inhibition [1] | activity change, negative = inhibition [3] | activity change, negative = inhibition [5]
1 | CCOc1ccc(C(=O)OCCN(CC)CC)cc1 | 1.55 µM (active) | inactive | inactive | 27.5 µM (active) | inactive | – | – | –
2 | CO[Si](CCCOCC1CO1)(OC)OC (configuration not stated) | inactive | inactive | inactive | inactive | inactive | – | – | –
3 | CCS(=O)(=O)c1ccc(OC)c(C(=O)OC)c1 | inactive | inactive | inactive | inactive | inactive | – | – | –
4 | CCOC(=O)c1ccc(C)cc1 | inactive | inactive | inactive | inactive | inactive | – | – | –
5 | CCOC(=O)Nc1ccc(NCc2ccc(F)cc2)nc1N | 3.09 µM (active) | 11 µM (active) | 6.17 µM (active) | inactive | – | – | – | –
6 | C=C[Si](OC(=C)C)(OC(=C)C)OC(=C)C | inactive | 39.9 µM (active) | inactive | inactive | inactive | – | – | –
7 | O=C[C@H](O)[C@@H](O)[C@H](O)[C@H](O)CO | inactive | inactive | inactive | inactive | inactive | – | – | –
8 | OCCCC1CCCCC1 | inactive | inactive | inactive | inactive | inactive | – | – | –
9 | c1cnc(N2CCN(Cc3ccc4c(c3)OCO4)CC2)nc1 | 1.23 µM (active) | 3.47 µM (active) | 15.5 µM (active) | 4.07 µM (active) | inactive | – | – | –
10 | ClC(Cl)(Br)Br | 39.2 µM (active) | inactive | inactive | inactive | inactive | – | – | –
11 | CC(C)(c1ccc(O)cc1)c1ccc(O)cc1 | inactive and 64.4 µM (active) | inactive | 35.2 µM (active) and 28.8 µM (active) | inactive and 57.4 µM (active) | inactive | – | – | –
12 | CC(C)NCC(O)c1ccc(NS(C)(=O)=O)cc1 (configuration not stated) | 36 µM (active) | inactive | inactive | inactive | 22.1 µM (active) | – | – | –
13 | CCCCOCCOCCOCCCC | inactive | inactive | inactive | inactive | inactive | – | – | –
14 | CCCC(=O)O[C@]1(C(=O)CO)CC[C@H]2[C@@H]3CCC4=CC(=O)CC[C@]4(C)[C@H]3[C@@H](O)C[C@@]21C | inactive | inactive | inactive | inactive | inactive | – | – | –
15 | CCc1nccnc1CC | – | inactive | – | inactive | – | -14% [at 23.6 µM] (inactive) | 2.92% [at 23.6 µM] (inactive) | -2.32% [at 15.8 µM] (inactive)
16 | COc1cc(C(=O)N2CCCCCCC2)cc(OC)c1OC | inactive | 21.9 µM (active) | inactive | inactive | inactive | – | – | –
17 | N[C@H]1CN(c2c(F)cc3c(=O)c(C(=O)O)cn(C4C[C@H]4F)c3c2Cl)CC12CC2 (some centres not stated) | inactive | inactive | inactive | inactive | inactive | – | – | –
18 | C=CCOCC(CC)(CO)COCC=C | inactive | 3.99 µM (active) | 25.2 µM (active) | 28.3 µM (active) | inactive | – | – | –
19 | CC(C(=O)O)c1ccc(CC2CCCC2=O)cc1 (configuration not stated) | inactive | inactive | inactive | inactive | inactive | – | – | –
20 | O=c1cc(-c2ccccc2)oc2ccccc12 | inactive | 31.7 µM (active) and 7.92 µM (active) | 17.8 µM (active) and 15.4 µM (active) | 317 nM (active) and 477 nM (active) | inactive | – | – | –
21 | C[C@H](NC(CCc1ccccc1)C(=O)O)C(=O)N1CCC[C@H]1C(=O)O (some centres not stated) | inactive | inactive | inactive | inactive | – | – | – | –
22 | CCN1CCC[C@H]1CNC(=O)c1cc(S(N)(=O)=O)ccc1OC | 15.5 µM (active) | inactive | inactive | inactive | inactive | – | – | –
23 | CCOC(=O)C(=O)OCC | 31.7 µM (active) | inactive | inactive | inactive | inactive | – | – | –
24 | C1CN(CCOCCN2CCOCC2)CCO1 | inactive | inactive | inactive | inactive | inactive | – | – | –
25 | CCCCCCCCCCCC | inactive | inactive | inactive | inactive | inactive | – | – | –
26 | CCOC(=O)[C@H](CCc1ccccc1)N[C@@H](C)C(=O)N1[C@H](C(=O)O)C[C@@H]2CCC[C@@H]21 | inactive | inactive | inactive | inactive | inactive | – | – | –
27 | CCCN1CCCC[C@H]1C(=O)Nc1c(C)cccc1C | 4.9 µM (active) | inactive | inactive | inactive | inactive | – | – | –
28 | COC(=O)c1ccc(C)cc1C1=NC(C)(C(C)C)C(=O)N1 (configuration not stated) | inactive | inactive | inactive | inactive | inactive | – | – | –
29 | Cn1cc(S(C)=O)c(=O)c2ccc(F)cc21 (configuration not stated) | inactive | inactive | inactive | inactive | inactive | – | – | –
30 | NC(=O)COCCN1CCN(C(c2ccccc2)c2ccc(Cl)cc2)CC1 (configuration not stated) | inactive | inactive | inactive | inactive | – | – | – | –
